Assay results as given in PubChem BioAssay (Tox21).
Inconclusive results are not listed. Activity calls are given as the source filed them. Calls come from the whole dose curve; as a rule, active = well fitted activation curve with a large enough effect; inconclusive = small, poorly fitted or top-dose-only effect; inactive = flat fitted curve, though single readings scatter.

Experiment: qHTS assay to identify small molecule phospholipidosis (PLD) inducers (AID 1259344)
Details: HepG2 phospholipidosis, LipidTOX Red imaging, 24 h; series mostly up to 38.3 µM; PLD induction: at the top concentration
Outline: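 Phospholipidosis is scored by imaging LipidTOX-stained pits in HepG2 cells exposed to compound for 24 h at 37 C; pit counts and integrated intensities per well and per cell serve as outputs.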
% is set by controls: 0 for no effect and ±100 for the full control effect.

| SMILES | PLD induction | Potency |
| --- | --- | --- |
| O=C(O)[C@H]1CN(C/C=C/P(=O)(O)O)CCN1 | 0.469% (inactive) |  |
| C=N[C@@H](C(=O)N[C@@H]1C(=O)N2[C@@H]1SC(C)(C)[C@@H]2C(=O)O)c1ccccc1 | 0.226% (inactive) |  |
| CC(C)[N+]1(C)[C@@H]2CC[C@H]1CC(OC(=O)C(CO)c1ccccc1)C2 (stereo not given in full) |  | inactive |
| O=C(O)c1ccccc1O |  | inactive |
| CC[C@@H](C)[C@H](N)C(=O)O | -0.598% (inactive) |  |
| C=C1[C@@H]2CC[C@@H](C2)C1(C)C | 2.78% (inactive) |  |
| FC(F)(F)C(F)(F)C(F)(F)C(F)(F)C(F)(F)F | 0.286% (inactive) |  |
| CC1CCCCN1CCCOC(=O)c1ccccc1 (stereo not given) | -0.661% (inactive) |  |
| O=C(O)CC(O)(CC(=O)O)C(=O)O | -0.895% [at 1.53 µM] (inactive) |  |
| CCC(=O)OC(OP(=O)(CCCCc1ccccc1)CC(=O)N1C[C@H](C2CCCCC2)C[C@H]1C(=O)O)C(C)C (stereo not given in full) | -0.0484% (inactive) |  |
| Nc1nc(/C(=C/CC(=O)O)C(=O)N[C@@H]2C(=O)N3C(C(=O)O)=CCS[C@H]23)cs1 | -0.404% (inactive) |  |
| C[Se]CC[C@H](N)C(=O)O | 1.44% (inactive) |  |
| C/C(=C(/CCO)SSCC1CCCO1)N(C=O)Cc1cnc(C)nc1N (stereo not given) |  | inactive |
| Cc1cc(-c2ccc(N=Nc3ccc4c(S(=O)(=O)O)cc(S(=O)(=O)O)c(N)c4c3O)c(C)c2)ccc1N=Nc1ccc2c(S(=O)(=O)O)cc(S(=O)(=O)O)c(N)c2c1O |  | inactive |
| CC[C@H]1OC(=O)C[C@@H](O)[C@H](C)[C@@H](O[C@@H]2O[C@H](C)[C@@H](O[C@H]3C[C@@](C)(O)[C@@H](O)[C@H](C)O3)[C@H](N(C)C)[C@H]2O)[C@@H](CC=O)C[C@@H](C)C(=O)/C=C/C(C)=C/[C@@H]1CO[C@@H]1O[C@H](C)[C@@H](O)[C@@H](OC)[C@H]1OC |  | inactive |
